Source: PubChem BioAssay (several laboratories)
An excerpt weighted towards active compounds, which were near 1.9% of everything screened.
dFosB act-1 = enhances mouse delta FosB homodimer DNA binding; AID 493131; P13346; hit rate 0.99% among 340,000; activation, % at 25 µM; purified delta FosB, TAMRA-CDK5 oligo fluorescence polarization; percent of positive-control signal above neutral wells;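 active = mean activation above about 17%, with every replicate also reaching it, limit read from the data, passing the limit was not always enough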
Target sequence (P13346 whole entry, looked up): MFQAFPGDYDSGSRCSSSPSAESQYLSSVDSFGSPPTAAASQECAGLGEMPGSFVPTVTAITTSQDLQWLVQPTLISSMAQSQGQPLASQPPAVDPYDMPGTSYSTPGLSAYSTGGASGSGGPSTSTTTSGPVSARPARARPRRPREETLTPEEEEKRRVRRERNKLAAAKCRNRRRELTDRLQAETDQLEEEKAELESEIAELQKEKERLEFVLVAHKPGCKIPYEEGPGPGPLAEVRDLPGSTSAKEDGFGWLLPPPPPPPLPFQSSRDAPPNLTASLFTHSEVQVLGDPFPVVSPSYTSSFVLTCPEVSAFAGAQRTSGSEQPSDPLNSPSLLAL
p47phox inh = p47phox (human) inhibition. p47phox/p22phox peptide binding, fluorescence polarization, 2 h. inhibition, % at 24.7 µM. hit rate 0.53% among 220,000. AID 1274;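 active = inhibition above about 30%, limit read from the data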;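 note: 0% = p47phox with labelled peptide and 100% = labelled peptide alone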
14-3-3 Bad PPI = disrupts binding of bovine 14-3-3 zeta to phospho-Bad peptide. TR-FRET 14-3-3zeta/Dy647-pBad peptide displacement, 1 h. inhibition, % at 21.7 µM. hit rate 0.71% among 220,000;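 active = inhibition above about 70%, limit read from the data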;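 note: 0% = full 14-3-3 plus peptide FRET controls and 100% = background without 14-3-3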
Target sequence (P63103 whole entry, looked up): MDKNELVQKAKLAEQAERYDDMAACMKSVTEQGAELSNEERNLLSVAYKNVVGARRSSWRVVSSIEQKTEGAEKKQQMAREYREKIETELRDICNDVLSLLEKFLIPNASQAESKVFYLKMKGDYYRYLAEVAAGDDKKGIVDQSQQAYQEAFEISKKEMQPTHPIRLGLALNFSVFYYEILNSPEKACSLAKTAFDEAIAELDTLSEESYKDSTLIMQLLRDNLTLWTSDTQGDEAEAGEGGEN
HMGR II inh = E. faecalis class II HMG-CoA reductase inhibition | hit rate 0.41% among 190,000 | inhibition, % at 10 µM | purified E. faecalis HMGR, NADPH absorbance 340 nm kinetic | AID 1066;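 active = inhibition above a set limit, the median over all tested compounds plus 3 SD, cut at about 9.5% in these data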;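 note: enzyme runs in reverse so mevalonate oxidation gives rising NADPH absorbance; 0% = complete reaction with DMSO and 100% = background rate lacking mevalonate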
dFosB act-2 = enhances mouse delta FosB homodimer binding to DNA. shares compounds with dFosB act-1. purified delta FosB, TAMRA-CDK5 oligo fluorescence polarization; normalised: neutral wells 0, positive control 100. activation, % at 24.9 µM. 2,400 tested, under 10 active. AID 588690;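 active = highest replicate activation at or above 34% and every replicate reaching that threshold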;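 note: higher polarization means more probe DNA bound by delta FosB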
Numbers without * were called inactive; ! = not confirmed by another sample.

What do the screens show for `CC(SC(C)C(=O)NN=Cc1ccc(F)cc1)C(=O)NN=Cc1ccc(F)cc1` (stereo not drawn)?
dFosB act-1: -2

What do the screens show for `CS(=O)(=O)N(CC(=O)N1CCCCCC1)c1cccc(F)c1`?
dFosB act-1: 0

How did Cc1ccsc1C(=O)OCC(=O)NCC1CCCO1 (stereo not drawn) do in these assays?
dFosB act-1: -3; p47phox inh: -12; 14-3-3 Bad PPI: -5; HMGR II inh: -3

What do the screens show for `CCOC(=O)c1nn(-c2ccccc2)c(=O)cc1OCC(=O)Nc1cc(C)ccc1OC`?
dFosB act-1: 23*; dFosB act-2: 5

How did O=C(CC(NC(=O)C(F)(F)F)c1ccccc1)Nc1nnc(CCc2ccccc2)s1 (stereo not drawn) do in these assays?
dFosB act-1: 19*; p47phox inh: -29; 14-3-3 Bad PPI: 2; HMGR II inh: -4; dFosB act-2: 4

What do the screens show for `O=C(CSc1nnc(-c2n[nH]c3ccccc23)n1-c1ccccc1)Nc1cccc(Cl)c1`?
dFosB act-1: 25*; p47phox inh: -15; 14-3-3 Bad PPI: 1; HMGR II inh: 1; dFosB act-2: 8

How did O=[N+]([O-])c1ccccc1/C=C/C=N/n1c(-c2cc(-c3ccccc3)n[nH]2)n[nH]c1=S do in these assays?
dFosB act-1: 54*; p47phox inh: 4; 14-3-3 Bad PPI: 49; dFosB act-2: 2

Results for CCc1cccc(OCCOC(=O)CNS(=O)(=O)c2ccc(NC(C)=O)cc2)c1 ?
dFosB act-1: 56*; dFosB act-2: 3

How did Oc1ccc(C[C@H]2CNC(=S)N2CC2CCCN2C[C@H](Cc2ccc(O)cc2)N2C[C@H](Cc3ccccc3)N(CC3CCCCCC3)C2=S)cc1 (stereo partly drawn) do in these assays?
dFosB act-1: 72*; dFosB act-2: 3

Results for Cc1sccc1/C=N/NC(=O)c1cccc2ccccc12 ?
dFosB act-1: 5; p47phox inh: -4; 14-3-3 Bad PPI: -1; HMGR II inh: 0

How did Cc1ccc(OCc2nnc(SCC(=O)Nc3sc(C)c(C)c3C#N)n2C)cc1 do in these assays?
dFosB act-1: 26*; p47phox inh: -10; 14-3-3 Bad PPI: 4; HMGR II inh: -3; dFosB act-2: 0

What do the screens show for `Cc1nc2ccccn2c1C(=O)CSc1ccccc1Cl`?
dFosB act-1: -21; p47phox inh: -24; 14-3-3 Bad PPI: -11; HMGR II inh: -6

How did O=C(Nc1ccc(Cl)cc1)Nc1nc(-c2ccccc2)cs1 do in these assays?
dFosB act-1: 30*; p47phox inh: -11; 14-3-3 Bad PPI: -9; HMGR II inh: 3; dFosB act-2: 6

Results for CC(=O)Nc1ccc(NC(=O)C(C)OC(=O)c2cccc(S(=O)(=O)N3CCCCC3)c2)cc1 (stereo not drawn) ?
dFosB act-1: 32*; dFosB act-2: -4

What do the screens show for `Cc1nonc1NC(=O)c1oc2ccc(F)cc2c1C`?
dFosB act-1: 29*; dFosB act-2: 2

What do the screens show for `Cc1nn(CC(=O)NCCc2cccs2)c(=O)c2cc3ccccc3n12`?
dFosB act-1: 26*; dFosB act-2: 4

How did CCOc1cc(C(=O)Nc2ccc3c4c(cccc24)C(=O)N3CC)cc(OCC)c1OCC do in these assays?
dFosB act-1: 24*; p47phox inh: -1; 14-3-3 Bad PPI: -2; HMGR II inh: -4; dFosB act-2: 5

How did Cc1ccc(C(=O)Nc2nc(C)c(C(=O)Nc3ccc4c(c3)CCC4)s2)cc1 do in these assays?
dFosB act-1: 21*; p47phox inh: -22; 14-3-3 Bad PPI: -2; HMGR II inh: -1; dFosB act-2: -2

How did CC(=O)Nc1cccc(NC(=S)Nc2cccc(Cl)c2C)c1 do in these assays?
dFosB act-1: -4; p47phox inh: -4; 14-3-3 Bad PPI: 2; HMGR II inh: -8

What do the screens show for `CCN1CCN(CC(=O)Nc2cc(S(=O)(=O)N3CCCCC3)ccc2Cl)CC1`?
dFosB act-1: 7

Results for COc1cccc(-n2c(SCC(=O)Nc3cc(C)on3)nc3c([nH]c4ccccc43)c2=O)c1 ?
dFosB act-1: 39*; p47phox inh: -8; 14-3-3 Bad PPI: 4; HMGR II inh: -5; dFosB act-2: 3

Results for COc1cccc(N2C(=O)c3cccnc3C2O)c1 (stereo not drawn) ?
dFosB act-1: -4

Results for CC(=O)Nc1ccc(Sc2ncccc2C(=O)Nc2ccc(OC(F)(F)F)cc2)cn1 ?
dFosB act-1: 51*; p47phox inh: -22; 14-3-3 Bad PPI: 3; HMGR II inh: -5; dFosB act-2: 4

What do the screens show for `C[C@@H]1COC(=O)[C@H](Cc2ccc(F)cc2)C/C=C\C[C@@H](CC(=O)N[C@H](CO)Cc2ccccc2)C(=O)N1`?
dFosB act-1: 6

Results for Cc1cc[n+](CC(=O)c2ccc3c(c2)OCCO3)cc1 ?
dFosB act-1: 2; p47phox inh: -17; 14-3-3 Bad PPI: -1; HMGR II inh: -1

How did NS(=O)(=O)c1cccc(NC(=O)c2cc(=O)c3ccccc3o2)c1 do in these assays?
dFosB act-1: 19*; dFosB act-2: -2

What do the screens show for `N#C/C(=C(/O)c1ccc(Cl)c([N+](=O)[O-])c1)c1nc2ccccc2[nH]1`?
dFosB act-1: 42*; p47phox inh: -4; 14-3-3 Bad PPI: 42; dFosB act-2: 2

Results for Nc1nc(N2CCN(c3ccc(Cl)cc3)CC2)n[nH]1 ?
dFosB act-1: 6; p47phox inh: 2; 14-3-3 Bad PPI: -22; HMGR II inh: 0

What do the screens show for `CCOC(=O)c1cccc(NC(=O)CCS(=O)(=O)c2ccc(Br)s2)c1`?
dFosB act-1: 111*; p47phox inh: 1; 14-3-3 Bad PPI: -6; HMGR II inh: 2; dFosB act-2: 3

What do the screens show for `O=C(Nc1ccccc1N1CCN(C(=O)c2ccccc2)CC1)c1ccc([N+](=O)[O-])o1`?
dFosB act-1: -6

What do the screens show for `C[C@@H](NC(=O)Cn1cnc2c(NCc3ccccc3)ncnc21)c1cccc2ccccc12`?
dFosB act-1: 38*; dFosB act-2: -2

What do the screens show for `C=CCN(c1ccccc1)S(=O)(=O)c1cccc(C(=O)Nc2nc3ccccc3[nH]2)c1`?
dFosB act-1: 47*; p47phox inh: -7; 14-3-3 Bad PPI: 1; HMGR II inh: -1; dFosB act-2: 1

What do the screens show for `CC(C)CN(C(=O)CSc1nnnn1-c1ccccc1)c1c(N)n(CC(C)C)c(=O)[nH]c1=O`?
dFosB act-1: 38*; p47phox inh: 1; 14-3-3 Bad PPI: -15; HMGR II inh: 1; dFosB act-2: 3

How did CC(=O)Nc1ccc(S(=O)(=O)Nc2ccccc2C(=O)N2CCCCCC2)cc1 do in these assays?
dFosB act-1: -4

How did Cc1ccc(-c2ccc(=O)n(CC(=O)Nc3ccc4c(c3)OCCO4)n2)cc1 do in these assays?
dFosB act-1: -9; p47phox inh: 1; 14-3-3 Bad PPI: 8; HMGR II inh: 0

What do the screens show for `COc1ccccc1NS(=O)(=O)c1cccc(C(=O)N/N=C/c2ccc(OCC(=O)O)cc2)c1`?
dFosB act-1: -1; p47phox inh: -10; 14-3-3 Bad PPI: 3; HMGR II inh: 4
